# Source: the supplement of paper PMC10849652
# Targets with a hit are over-represented here; the source holds about 7,900 in all. About 0.6% of all pairs of compound and target were hits.
# Compound: CC[C@@H]1C(=O)N(C)c2cnc(Nc3ccc(C(=O)NC4CCN(C)CC4)cc3OC)nc2N1C1CCCC1
# Assay: log2 fold change, soluble protein after heating vs DMSO (PISA); higher = thermal stabilisation; K562 cells, 10 uM, 30 min; active = over 0.2 and 3.5 SD of the protein, either way, in both replicates (recomputed)
# How it was run: (§1)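 Soluble protein was defined as the supernatant after 21,000xg for 90 min. It came from K562 cells at 2×10^6 cells/mL given 10 μM compound for 30 min, heated in aliquots for 3 min across 48°C-58°C, pooled, and extracted in PBS with 0.5% NP-40 at 4°C, and was quantified by TMTpro 16plex LC-MS/MS with equalised channel sums. Thermal stability against control samples, from duplicates, is reported as log2 fold change.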
# Sequence of UniProt Q15021 (Q15021 whole entry, looked up): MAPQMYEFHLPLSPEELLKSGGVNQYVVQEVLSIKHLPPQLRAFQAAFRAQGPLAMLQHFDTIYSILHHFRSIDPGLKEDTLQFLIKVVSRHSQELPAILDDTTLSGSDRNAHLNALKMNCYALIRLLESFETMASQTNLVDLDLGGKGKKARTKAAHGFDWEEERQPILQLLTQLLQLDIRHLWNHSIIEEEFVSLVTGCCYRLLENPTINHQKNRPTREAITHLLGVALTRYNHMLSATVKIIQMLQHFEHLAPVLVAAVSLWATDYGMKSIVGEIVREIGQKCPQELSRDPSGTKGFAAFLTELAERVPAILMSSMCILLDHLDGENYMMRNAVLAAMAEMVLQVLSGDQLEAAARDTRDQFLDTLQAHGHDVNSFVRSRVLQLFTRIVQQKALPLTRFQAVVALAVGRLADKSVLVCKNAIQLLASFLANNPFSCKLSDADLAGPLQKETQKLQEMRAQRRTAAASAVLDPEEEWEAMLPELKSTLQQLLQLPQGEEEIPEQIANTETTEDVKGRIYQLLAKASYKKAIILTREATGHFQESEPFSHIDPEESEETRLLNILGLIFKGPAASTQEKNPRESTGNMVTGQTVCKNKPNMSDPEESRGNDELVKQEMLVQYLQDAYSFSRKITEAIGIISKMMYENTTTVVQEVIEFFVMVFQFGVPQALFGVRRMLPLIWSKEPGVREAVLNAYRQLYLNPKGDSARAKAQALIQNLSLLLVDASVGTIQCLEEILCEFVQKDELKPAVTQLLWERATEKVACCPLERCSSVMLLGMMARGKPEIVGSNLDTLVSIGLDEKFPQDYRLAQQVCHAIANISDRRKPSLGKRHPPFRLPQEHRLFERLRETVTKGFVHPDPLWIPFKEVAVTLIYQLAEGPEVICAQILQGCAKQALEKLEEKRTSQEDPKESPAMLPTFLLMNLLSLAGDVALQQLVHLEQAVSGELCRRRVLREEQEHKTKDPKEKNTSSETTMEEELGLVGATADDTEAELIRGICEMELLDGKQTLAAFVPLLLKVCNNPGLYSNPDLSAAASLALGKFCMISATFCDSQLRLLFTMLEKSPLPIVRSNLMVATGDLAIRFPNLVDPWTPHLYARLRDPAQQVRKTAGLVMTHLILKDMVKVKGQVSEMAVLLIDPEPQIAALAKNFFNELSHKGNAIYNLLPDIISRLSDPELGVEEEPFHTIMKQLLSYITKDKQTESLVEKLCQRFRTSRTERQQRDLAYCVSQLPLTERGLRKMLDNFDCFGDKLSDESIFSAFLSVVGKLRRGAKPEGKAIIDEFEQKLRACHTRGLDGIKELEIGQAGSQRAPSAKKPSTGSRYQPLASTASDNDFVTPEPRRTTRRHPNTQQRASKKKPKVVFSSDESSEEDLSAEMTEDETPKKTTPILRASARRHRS
# Sequence of UniProt Q9NWU1 (Q9NWU1 whole entry, looked up): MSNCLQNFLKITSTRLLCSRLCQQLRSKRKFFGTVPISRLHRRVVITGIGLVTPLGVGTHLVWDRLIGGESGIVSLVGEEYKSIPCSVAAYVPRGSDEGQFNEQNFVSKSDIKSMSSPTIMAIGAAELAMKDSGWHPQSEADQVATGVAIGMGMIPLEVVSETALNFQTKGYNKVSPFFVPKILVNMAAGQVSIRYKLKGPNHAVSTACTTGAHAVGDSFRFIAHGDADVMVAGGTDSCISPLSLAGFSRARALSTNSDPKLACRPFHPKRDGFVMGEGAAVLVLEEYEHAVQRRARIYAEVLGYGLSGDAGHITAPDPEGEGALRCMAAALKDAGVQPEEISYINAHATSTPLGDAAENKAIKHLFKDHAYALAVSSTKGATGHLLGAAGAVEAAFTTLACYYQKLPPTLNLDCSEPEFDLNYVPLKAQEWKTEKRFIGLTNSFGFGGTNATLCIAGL
# Sequence of UniProt Q8NCF5 (Q8NCF5 whole entry, looked up): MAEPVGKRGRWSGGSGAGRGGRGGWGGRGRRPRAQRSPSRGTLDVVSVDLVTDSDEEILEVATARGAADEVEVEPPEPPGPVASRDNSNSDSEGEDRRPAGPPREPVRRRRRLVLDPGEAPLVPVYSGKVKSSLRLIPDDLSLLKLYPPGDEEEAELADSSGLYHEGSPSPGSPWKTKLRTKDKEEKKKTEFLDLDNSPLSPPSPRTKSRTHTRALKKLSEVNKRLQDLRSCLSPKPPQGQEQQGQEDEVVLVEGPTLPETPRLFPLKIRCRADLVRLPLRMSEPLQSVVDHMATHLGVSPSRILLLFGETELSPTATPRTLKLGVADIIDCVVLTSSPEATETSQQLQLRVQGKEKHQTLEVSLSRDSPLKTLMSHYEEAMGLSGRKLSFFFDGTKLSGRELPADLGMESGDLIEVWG
# Sequence of UniProt O00567 (O00567 whole entry, looked up): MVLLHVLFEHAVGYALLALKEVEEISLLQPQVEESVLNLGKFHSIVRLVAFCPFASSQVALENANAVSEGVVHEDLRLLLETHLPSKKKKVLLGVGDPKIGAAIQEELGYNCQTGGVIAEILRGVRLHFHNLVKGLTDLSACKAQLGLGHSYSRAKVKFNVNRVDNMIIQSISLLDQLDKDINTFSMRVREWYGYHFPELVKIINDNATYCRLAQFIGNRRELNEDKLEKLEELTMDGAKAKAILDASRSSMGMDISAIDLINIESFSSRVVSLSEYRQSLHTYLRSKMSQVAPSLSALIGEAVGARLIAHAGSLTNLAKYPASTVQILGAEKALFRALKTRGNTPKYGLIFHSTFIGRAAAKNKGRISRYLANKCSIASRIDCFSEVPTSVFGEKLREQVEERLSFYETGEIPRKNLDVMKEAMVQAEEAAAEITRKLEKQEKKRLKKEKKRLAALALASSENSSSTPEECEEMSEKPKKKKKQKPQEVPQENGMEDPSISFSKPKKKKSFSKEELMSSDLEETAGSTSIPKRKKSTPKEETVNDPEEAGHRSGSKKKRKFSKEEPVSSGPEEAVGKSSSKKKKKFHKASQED
# Sequence of UniProt Q01804 (Q01804 whole entry, looked up): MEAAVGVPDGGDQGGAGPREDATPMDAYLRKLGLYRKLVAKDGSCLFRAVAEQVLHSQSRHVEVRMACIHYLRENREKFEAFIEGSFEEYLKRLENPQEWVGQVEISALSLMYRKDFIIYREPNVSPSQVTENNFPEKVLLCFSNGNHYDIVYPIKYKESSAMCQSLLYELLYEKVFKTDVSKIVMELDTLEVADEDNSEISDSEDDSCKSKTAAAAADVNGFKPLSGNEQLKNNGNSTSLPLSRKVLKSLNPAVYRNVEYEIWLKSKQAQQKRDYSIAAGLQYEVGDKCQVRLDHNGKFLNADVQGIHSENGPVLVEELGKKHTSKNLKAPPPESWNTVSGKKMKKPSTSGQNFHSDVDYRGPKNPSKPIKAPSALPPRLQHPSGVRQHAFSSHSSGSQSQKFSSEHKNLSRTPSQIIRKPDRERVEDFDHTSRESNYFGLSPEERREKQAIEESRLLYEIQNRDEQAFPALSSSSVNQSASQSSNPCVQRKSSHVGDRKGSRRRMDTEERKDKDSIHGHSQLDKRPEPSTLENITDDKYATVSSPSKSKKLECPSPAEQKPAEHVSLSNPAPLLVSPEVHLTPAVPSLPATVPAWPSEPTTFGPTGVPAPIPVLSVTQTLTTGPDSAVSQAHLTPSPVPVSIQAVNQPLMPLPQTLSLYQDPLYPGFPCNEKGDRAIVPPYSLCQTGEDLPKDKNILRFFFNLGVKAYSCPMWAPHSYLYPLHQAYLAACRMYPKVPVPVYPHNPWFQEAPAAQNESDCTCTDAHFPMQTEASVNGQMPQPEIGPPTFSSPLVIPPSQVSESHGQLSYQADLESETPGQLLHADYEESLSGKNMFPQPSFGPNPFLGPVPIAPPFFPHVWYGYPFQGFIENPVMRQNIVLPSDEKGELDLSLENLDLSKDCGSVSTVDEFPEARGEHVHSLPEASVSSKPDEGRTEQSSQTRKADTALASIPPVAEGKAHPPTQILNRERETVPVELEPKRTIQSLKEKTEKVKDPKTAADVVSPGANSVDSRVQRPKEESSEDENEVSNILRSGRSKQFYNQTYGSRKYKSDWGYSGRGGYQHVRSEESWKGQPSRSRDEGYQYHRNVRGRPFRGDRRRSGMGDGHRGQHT
# Sequence of UniProt Q9BZQ8 (Q9BZQ8 whole entry, looked up): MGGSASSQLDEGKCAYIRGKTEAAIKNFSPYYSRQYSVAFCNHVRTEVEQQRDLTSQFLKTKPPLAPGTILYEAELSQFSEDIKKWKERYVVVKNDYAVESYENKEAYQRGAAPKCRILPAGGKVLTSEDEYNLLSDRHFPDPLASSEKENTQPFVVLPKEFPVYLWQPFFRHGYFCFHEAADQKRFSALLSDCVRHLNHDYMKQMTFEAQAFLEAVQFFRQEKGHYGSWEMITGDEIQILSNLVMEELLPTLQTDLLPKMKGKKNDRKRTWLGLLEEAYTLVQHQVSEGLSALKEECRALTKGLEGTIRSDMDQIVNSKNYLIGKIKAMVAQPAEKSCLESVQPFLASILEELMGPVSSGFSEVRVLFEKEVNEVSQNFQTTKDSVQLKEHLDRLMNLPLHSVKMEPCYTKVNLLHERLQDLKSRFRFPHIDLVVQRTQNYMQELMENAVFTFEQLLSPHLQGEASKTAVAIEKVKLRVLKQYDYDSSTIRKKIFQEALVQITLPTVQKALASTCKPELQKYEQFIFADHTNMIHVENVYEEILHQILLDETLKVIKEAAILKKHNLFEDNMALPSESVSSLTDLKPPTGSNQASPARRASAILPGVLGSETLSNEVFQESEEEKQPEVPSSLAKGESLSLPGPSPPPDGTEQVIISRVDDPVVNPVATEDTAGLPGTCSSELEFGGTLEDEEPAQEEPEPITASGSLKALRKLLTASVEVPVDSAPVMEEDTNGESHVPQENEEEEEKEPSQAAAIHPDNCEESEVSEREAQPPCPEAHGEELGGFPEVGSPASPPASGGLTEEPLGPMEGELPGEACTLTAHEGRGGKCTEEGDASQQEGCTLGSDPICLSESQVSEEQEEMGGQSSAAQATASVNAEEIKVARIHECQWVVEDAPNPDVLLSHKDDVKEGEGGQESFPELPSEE
# Sequence of UniProt Q9UI09 (Q9UI09 whole entry, looked up): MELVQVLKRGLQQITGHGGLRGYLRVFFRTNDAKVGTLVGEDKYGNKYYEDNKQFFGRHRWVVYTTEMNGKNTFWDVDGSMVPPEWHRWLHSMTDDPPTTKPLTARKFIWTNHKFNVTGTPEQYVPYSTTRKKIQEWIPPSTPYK
row,Target,log2 fold change
1,NOB1 (UniProt Q9ULX3),-0.053 (inactive)
2,MRPS25 (UniProt P82663),0.031 (inactive)
3,NACC1 (UniProt Q96RE7),-0.32 (inactive)
4,NEMP1 (UniProt O14524),0.007 (inactive)
5,MTHFD1 (UniProt P11586),-0.074 (inactive)
6,OXSM (UniProt Q9NWU1),-0.063 (inactive)
7,MT-ATP6 (UniProt P00846),0.043 (inactive)
8,OTUD4 (UniProt Q01804),0.078 (inactive)
9,MRPL50 (UniProt Q8N5N7),0.026 (inactive)
10,NFATC2 (UniProt Q13469),-0.098 (inactive)
11,NUP205 (UniProt Q92621),-0.108 (inactive)
12,MRPS24 (UniProt Q96EL2),-0.004 (inactive)
13,MINK1 (UniProt Q8N4C8),-0.01 (inactive)
14,NUP85 (UniProt Q9BW27),-0.158 (inactive)
15,NOP56 (UniProt O00567),0.141 (inactive)
16,P4HA2 (UniProt O15460),0.08 (inactive)
17,NCAPH (UniProt Q15003),-0.126 (inactive)
18,MRPS15 (UniProt P82914),-0.021 (inactive)
19,"NA, A0A096LPI6",0.023 (inactive)
20,NQO1 (UniProt P15559),0.011 (inactive)

row,Target,log2 fold change
1,NIBAN1 (UniProt Q9BZQ8),-0.16 (inactive)
2,MPHOSPH10 (UniProt O00566),0.099 (inactive)
3,NCAPD2 (UniProt Q15021),-0.131 (inactive)
4,NFATC2IP (UniProt Q8NCF5),-0.09 (inactive)
5,NARS2 (UniProt Q96I59),-0.021 (inactive)
6,NMT2 (UniProt O60551),0.013 (inactive)
7,MTHFS (UniProt P49914),0.082 (inactive)
8,NUCKS1 (UniProt Q9H1E3),-0.061 (inactive)
9,MYH11 isoform 2 (UniProt P35749),-0.021 (inactive)
10,NUP160 (UniProt Q12769),-0.109 (inactive)
11,NDUFA12 (UniProt Q9UI09),-0.135 (inactive)
12,NUDT21 (UniProt O43809),0.036 (inactive)
13,NCOA7 (UniProt Q8NI08),-0.035 (inactive)
14,MON2 isoform 5 (UniProt Q7Z3U7),-0.125 (inactive)
15,NMRAL1 (UniProt Q9HBL8),0.27 (inactive)
16,NMNAT1 (UniProt Q9HAN9),0.302 (inactive)
17,MND1 (UniProt Q9BWT6),-0.081 (inactive)
18,NUDT16 (UniProt Q96DE0),0.038 (inactive)
19,NGLY1 (UniProt Q96IV0),-0.07 (inactive)

# Compound: CC[C@@H]1C(=O)N(C)c2cnc(Nc3ccc(C(=O)N[C@H]4CC[C@H](N5CCN(CC6CC6)CC5)CC4)cc3OC)nc2N1C(C)C [volasertib]
# Assay: as above
# How it was run: as §1
row,Target,log2 fold change
1,NOB1 (UniProt Q9ULX3),-0.026 (inactive)
2,MRPS25 (UniProt P82663),-0.057 (inactive)
3,NACC1 (UniProt Q96RE7),-0.616 (active)
4,NEMP1 (UniProt O14524),-0.128 (inactive)
5,MTHFD1 (UniProt P11586),-0.002 (inactive)
6,OXSM (UniProt Q9NWU1),-0.017 (inactive)
7,MT-ATP6 (UniProt P00846),-0.091 (inactive)
8,OTUD4 (UniProt Q01804),-0.067 (inactive)
9,MRPL50 (UniProt Q8N5N7),-0.029 (inactive)
10,NFATC2 (UniProt Q13469),-0.281 (inactive)
11,NUP205 (UniProt Q92621),-0.35 (active)
12,MRPS24 (UniProt Q96EL2),0.121 (inactive)
13,MINK1 (UniProt Q8N4C8),-0.149 (inactive)
14,NUP85 (UniProt Q9BW27),-0.561 (active)
15,NOP56 (UniProt O00567),0.238 (inactive)
16,P4HA2 (UniProt O15460),-0.012 (inactive)
17,NCAPH (UniProt Q15003),-0.353 (active)
18,MRPS15 (UniProt P82914),-0.048 (inactive)
19,"NA, A0A096LPI6",0.044 (inactive)
20,NQO1 (UniProt P15559),0.057 (inactive)

row,Target,log2 fold change
1,NIBAN1 (UniProt Q9BZQ8),-0.428 (active)
2,MPHOSPH10 (UniProt O00566),-0.155 (inactive)
3,NCAPD2 (UniProt Q15021),-0.486 (active)
4,NFATC2IP (UniProt Q8NCF5),-0.278 (active)
5,NARS2 (UniProt Q96I59),-0.043 (inactive)
6,NMT2 (UniProt O60551),-0.177 (inactive)
7,MTHFS (UniProt P49914),0.236 (active)
8,NUCKS1 (UniProt Q9H1E3),-0.012 (inactive)
9,MYH11 isoform 2 (UniProt P35749),-0.045 (inactive)
10,NUP160 (UniProt Q12769),-0.62 (active)
11,NDUFA12 (UniProt Q9UI09),-0.244 (inactive)
12,NUDT21 (UniProt O43809),0.074 (inactive)
13,NCOA7 (UniProt Q8NI08),-0.287 (active)
14,MON2 isoform 5 (UniProt Q7Z3U7),-0.377 (active)
15,NMRAL1 (UniProt Q9HBL8),0.294 (inactive)
16,NMNAT1 (UniProt Q9HAN9),0.161 (inactive)
17,MND1 (UniProt Q9BWT6),-0.175 (inactive)
18,NUDT16 (UniProt Q96DE0),0.033 (inactive)
19,NGLY1 (UniProt Q96IV0),-0.367 (active)
